Our source for the outcome and AC50 values is PubChem BioAssay (EPA / NIEHS).

Records with an inconclusive call do not appear. Activity calls are given as the source filed them. The calls were made as follows, unless noted: active = hit-call score of the fitted dose curve at least 0.9, where 1 is the maximum; inactive = score below 0.9.

Read-out in assay [1]: NAD(P)H dehydrogenase [quinone] 1 (NQO1), NQO1 (gene 1728)
Nature of the assay: LTEA_HepaRG_NQO1: Life Technologies and Expression Analysis (LTEA) Assay for NAD(P)H dehydrogenase [quinone] 1 (NQO1) using HepaRG (AID 2283526). The settings on record: mRNA level, 48 h; actives raise or lower the signal. The essentials:
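qRT-PCR read-out (Fluidigm TaqMan), normalized to three housekeeping genes, after 48 h chemical exposure of HepaRG cells. Concentrations: eight points, top 100 uM, half-log steps, 0.5% DMSO vehicle. Gain or loss of signal fitted relative to DMSO.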

Read-out in assay [2]: Nuclear factor erythroid 2-related factor 2 (Homo sapiens) (UniProt Q16236)
Nature of the assay: LTEA_HepaRG_NFE2L2: Life Technologies and Expression Analysis (LTEA) Assay for Nuclear factor erythroid 2-related factor 2 (NFE2L2) Transcription Factor using HepaRG (AID 2283527). The settings on record: mRNA level, 48 h; actives raise or lower the signal. An outline of the steps:
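Human liver HepaRG line treated in duplicate for 48 h with an eight-point series topping at 100 uM. Gene expression of NFE2L2 by qRT-PCR, bidirectionally fitted against the vehicle control.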

Read-out in assay [3]: succinate dehydrogenase complex iron sulfur subunit B (SDHB), SDHB (gene 6390)
Nature of the assay: LTEA_HepaRG_SDHB: Life Technologies and Expression Analysis (LTEA) Assay for succinate dehydrogenase complex iron sulfur subunit B (SDHB) using HepaRG (AID 2283528). The settings on record: mRNA level, 48 h; actives raise or lower the signal. The essentials:
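SDHB transcript level read by TaqMan qRT-PCR, housekeeping-normalised (ACTB, GAPDH, POLR2A), after 48 h chemical treatment of plated HepaRG cells; eight concentrations top 100 uM, half-log steps, 0.5% DMSO, duplicates; fitted both directions against DMSO.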

Read-out in assay [4]: Signal transducer and activator of transcription 3 (Homo sapiens) (UniProt P40763)
Nature of the assay: LTEA_HepaRG_STAT3: Life Technologies and Expression Analysis (LTEA) Assay for Signal transducer and activator of transcription (STAT3) using HepaRG (AID 2283529). Particulars: mRNA level, 48 h; actives raise or lower the signal. The essentials:
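In this transcriptional endpoint, HepaRG cultures receive test chemicals at up to 100 uM for 48 h, tested in duplicate. STAT3 mRNA is normalized to ACTB, GAPDH and POLR2A.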

Read-out in assay [5]: solute carrier (SLCO1B1), SLCO1B1 (gene 10599)
Nature of the assay: LTEA_HepaRG_SLCO1B1: Life Technologies and Expression Analysis (LTEA) Assay for solute carrier (SLCO1B1) using HepaRG (AID 2283530). The settings on record: mRNA level, 48 h; actives raise or lower the signal. The essentials: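 SLCO1B1 transcript read by qRT-PCR (Fluidigm arrays), normalized to three housekeeping genes, after 48 h chemical exposure of HepaRG cells; bidirectional concentration-response fitting versus 0.5% DMSO baseline. Eight-point half-log series, maximum 100 uM.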

Read-out in assay [6]: sulfotransferase 2A1 (SULT2A1), SULT2A1 (gene 6822)
Nature of the assay: LTEA_HepaRG_SULT2A1: Life Technologies and Expression Analysis (LTEA) Assay for sulfotransferase 2A1 (SULT2A1) using HepaRG (AID 2283531). Particulars: mRNA level, 48 h; actives raise or lower the signal. An outline of the steps: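 HepaRG, 48 h chemical exposure, 8-pt half-log curve from 100 uM in 0.5% DMSO, duplicates. Readout: TaqMan qRT-PCR of SULT2A1 mRNA, housekeeping-normalized. Bidirectional fit vs DMSO baseline.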

Read-out in assay [7]: Transforming Growth Factor (TGFA), TGFA (gene 7039)
Nature of the assay: LTEA_HepaRG_TGFA: Life Technologies and Expression Analysis (LTEA) Assay for Transforming Growth Factor (TGFA) using HepaRG (AID 2283532). The settings on record: mRNA level, 48 h; actives raise or lower the signal. The essentials:
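Gene expression of TGFA was quantified by qRT-PCR after human HepaRG cells were treated for 48 h with test chemicals (eight concentrations, highest 100 uM, 0.5% DMSO). Activity in either direction was fitted relative to DMSO.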

Read-out in assay [8]: Transforming Growth Factor (TGFB1), TGFB1 (gene 7040)
Nature of the assay: LTEA_HepaRG_TGFB1: Life Technologies and Expression Analysis (LTEA) Assay for Transforming Growth Factor (TGFB1) Transporter using HepaRG (AID 2283533). The settings on record: mRNA level, 48 h; actives raise or lower the signal. An outline of the steps: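 qRT-PCR readout of TGFB1 transcript in HepaRG lysates, normalized to three housekeeping genes; gain or loss of signal fitted relative to 0.5% DMSO vehicle. Exposure: 48 h, 8-point curve from 100 uM, duplicate wells.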

Read-out in assay [9]: TIMP1, TIMP1 (gene 7076)
Nature of the assay: LTEA_HepaRG_TIMP1: Life Technologies and Expression Analysis (LTEA) Assay for TIMP1 using HepaRG (AID 2283534). Particulars: mRNA level, 48 h; actives raise or lower the signal. An outline of the steps:
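HepaRG, 48 h exposure, 8-pt half-log series from 100 uM in 0.5% DMSO, duplicates; TIMP1 transcript by Fluidigm qRT-PCR, housekeeping-normalized; bidirectional curve fit vs DMSO baseline.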

Read-out in assay [10]: Tumor necrosis factor receptor 1 (TNFRSF1A), TNFRSF1A (gene 7132)
Nature of the assay: LTEA_HepaRG_TNFRSF1A: Life Technologies and Expression Analysis (LTEA) Assay for Tumor necrosis factor receptor 1 (TNFRSF1A) using HepaRG (AID 2283535). The settings on record: mRNA level, 48 h; actives raise or lower the signal. The essentials: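 HepaRG, 48 h plating then 48 h chemical exposure, serum-free induction media; 8-pt CRC from 100 uM, half-log, 0.5% DMSO vehicle, duplicates. Readout: TaqMan qRT-PCR (Fluidigm), housekeeping-gene normalized; bidirectional fit vs DMSO.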

Read-out in assay [11]: Thyroid Hormone Responsive (THRSP), THRSP (gene 7069)
Nature of the assay: LTEA_HepaRG_THRSP: Life Technologies and Expression Analysis (LTEA) Assay for Thyroid Hormone Responsive (THRSP) using HepaRG (AID 2283536). The settings on record: mRNA level, 48 h; actives raise or lower the signal. An outline of the steps:
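Cell model: human HepaRG, approx. 100,000 cells/well, 0.5% DMSO vehicle. Exposure lasts 48 h; phenobarbital 1 mM serves as induction positive control. Gene expression is measured by qRT-PCR against three endogenous control genes.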

Read-out in assay [12]: Cellular tumor antigen p53 (Homo sapiens) (UniProt P04637)
Nature of the assay: LTEA_HepaRG_TP53: Life Technologies and Expression Analysis (LTEA) Assay for Tumor Protein P53 (TP53) using HepaRG (AID 2283537). Particulars: mRNA level, 48 h; actives raise or lower the signal. An outline of the steps:
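TP53 transcript measured by qRT-PCR, normalized to three housekeeping genes, after 48 h treatment of human HepaRG cultures with chemicals from 100 uM downward in half-log steps (0.5% DMSO vehicle, serum-free induction medium). Up- or down-regulation fitted against DMSO.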

Read-out in assay [13]: UDP glucuronosyltransferase (UGT1A1), UGT1A1 (gene 54658)
Nature of the assay: LTEA_HepaRG_UGT1A1: Life Technologies and Expression Analysis (LTEA) Assay for UDP glucuronosyltransferase (UGT1A1) using HepaRG (AID 2283538). Particulars: mRNA level, 48 h; actives raise or lower the signal. The essentials: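 HepaRG, 48 h chemical exposure (top 100 uM, half-log 8-pt, 0.5% DMSO vehicle), duplicate wells; qRT-PCR (TaqMan, Fluidigm array) for UGT1A1 mRNA, housekeeping-normalized; bidirectional curve fit vs DMSO baseline.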

Read-out in assay [14]: UDP glucuronosyltransferase (UGT1A6), UGT1A6 (gene 54578)
Nature of the assay: LTEA_HepaRG_UGT1A6: Life Technologies and Expression Analysis (LTEA) Assay for UDP glucuronosyltransferase (UGT1A6) using HepaRG (AID 2283539). Particulars: mRNA level, 48 h; actives raise or lower the signal. The essentials: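 qRT-PCR readout of UGT1A6 mRNA (normalized to ACTB/GAPDH/POLR2A) in differentiated HepaRG cells after 48 h chemical exposure; 8 concentrations, top 100 uM, half-log steps, 0.5% DMSO. Bidirectional curve fit relative to DMSO baseline.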

Read-out in assay [15]: X-box binding protein 1 (XBP1), XBP1 (gene 7494)
Nature of the assay: LTEA_HepaRG_XBP1: Life Technologies and Expression Analysis (LTEA) Assay for X-box binding protein 1 (XBP1) using HepaRG (AID 2283540). The settings on record: mRNA level, 48 h; actives raise or lower the signal. The essentials: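 HepaRG, 48 h exposure, 8-pt half-log CRC top 100 uM, 0.5% DMSO vehicle, duplicates. Readout: TaqMan qRT-PCR of XBP1 mRNA, housekeeping-normalised (ACTB/GAPDH/POLR2A); bidirectional fit vs DMSO baseline.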

Assay [16] is described as follows: LTEA_HepaRG_LDH_cytotoxicity: Cytotoxicity Assessment in the Life Technologies and Expression Analysis (LTEA) Assay (AID 2283563; active = hit-call score of the fitted dose curve at least 0.9, where 1 is the maximum). An outline of the steps: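 HepaRG (human liver line), 48 h exposure, 8-pt half-log series from 100 uM, 0.5% DMSO vehicle, duplicates. Read-out: LDH in spent medium. Positive-direction fit vs DMSO baseline.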
A short description of assay [17]: TOX21_p53_BLA_p2_viability: Viability Assessment in the Tox21 HCT-116 p53 Agonism Beta-lactamase Assay, Phase 2 (AID 2283591; active = hit-call score of the fitted dose curve at least 0.9, where 1 is the maximum;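 also: actives lower the ATP signal meaning cytotoxicity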). An outline of the steps: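 HCT-116 p53-bla cells (4000/well) rested 5 h at 37C, then received compounds in DMSO (217-fold dilution) for 16 h at 37C, 5% CO2. After the CCF4 read, CellTiter-Glo was added; ATP luminescence was read after 30 min at room temperature.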

Assay [18] addresses Cellular tumor antigen p53 (Homo sapiens) (UniProt P04637). Nature of the assay: TOX21_p53_BLA_p2_ratio: Tox21 HCT-116 p53 Agonism Beta-lactamase Assay, Ratio, Phase 2 (AID 2283592; active = hit-call score of the fitted dose curve at least 0.9, where 1 is the maximum). An outline of the steps:
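Readout: blue/green (460/530 nm) FRET emission ratio after 2 h CCF4-AM loading at room temperature, excitation 405 nm. HCT116 p53 bla cells, 16 h compound exposure at 37C, 5% CO2; agonist direction fitted against DMSO baseline.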

The nature of assay [19]: TOX21_p53_BLA_p3_viability: Viability Assessment in the Tox21 HCT-116 p53 Agonism Beta-lactamase Assay, Phase 3 (AID 2283593; active = hit-call score of the fitted dose curve at least 0.9, where 1 is the maximum;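 also: cells exposed to compound for 16 h before reading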). An outline of the steps: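 HCT-116 cells (4000/well) rested 5 h at 37C, then got DMSO compounds by pin tool (217-fold dilution) for 16 h at 37C, 5% CO2. After the bla read, CellTiter-Glo was added and luminescence read at 30 min, room temperature.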

Assay [20] in a line: ATG_XTT_Cytotoxicity: Cytotoxicity Assessment in the Attagene TRANS-FACTORIAL HepG2 Assay (AID 2283584; active = hit-call score of the fitted dose curve at least 0.9, where 1 is the maximum). An outline of the steps:
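XTT readout of cell number in transfected HepG2 cells, 24 h post-dosing; DMSO serves as negative control and baseline, with activity taken as loss of viability signal.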

Chain of Signal transducer and activator of transcription 3 (Homo sapiens) (P40763 whole entry, looked up): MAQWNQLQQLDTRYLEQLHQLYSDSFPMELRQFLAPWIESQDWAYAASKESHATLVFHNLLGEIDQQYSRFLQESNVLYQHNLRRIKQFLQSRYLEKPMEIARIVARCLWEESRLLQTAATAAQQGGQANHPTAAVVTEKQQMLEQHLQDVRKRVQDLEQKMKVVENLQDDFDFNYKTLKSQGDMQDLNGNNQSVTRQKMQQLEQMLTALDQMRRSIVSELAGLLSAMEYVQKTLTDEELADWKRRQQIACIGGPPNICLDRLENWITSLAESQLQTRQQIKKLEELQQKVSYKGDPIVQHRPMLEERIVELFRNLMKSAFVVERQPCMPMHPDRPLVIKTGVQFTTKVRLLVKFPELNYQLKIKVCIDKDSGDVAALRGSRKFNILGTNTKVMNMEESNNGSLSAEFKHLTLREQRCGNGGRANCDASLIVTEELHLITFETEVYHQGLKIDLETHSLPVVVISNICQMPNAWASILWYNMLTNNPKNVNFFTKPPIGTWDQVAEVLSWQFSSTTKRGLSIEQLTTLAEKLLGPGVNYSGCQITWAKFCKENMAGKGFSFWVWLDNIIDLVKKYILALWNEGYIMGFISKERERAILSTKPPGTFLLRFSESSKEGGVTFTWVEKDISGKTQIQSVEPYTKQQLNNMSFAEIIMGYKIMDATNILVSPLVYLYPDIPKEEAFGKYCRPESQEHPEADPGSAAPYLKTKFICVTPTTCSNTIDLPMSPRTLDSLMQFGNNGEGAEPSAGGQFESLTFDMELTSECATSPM
Chain of Nuclear factor erythroid 2-related factor 2 (Homo sapiens) (Q16236 whole entry, looked up): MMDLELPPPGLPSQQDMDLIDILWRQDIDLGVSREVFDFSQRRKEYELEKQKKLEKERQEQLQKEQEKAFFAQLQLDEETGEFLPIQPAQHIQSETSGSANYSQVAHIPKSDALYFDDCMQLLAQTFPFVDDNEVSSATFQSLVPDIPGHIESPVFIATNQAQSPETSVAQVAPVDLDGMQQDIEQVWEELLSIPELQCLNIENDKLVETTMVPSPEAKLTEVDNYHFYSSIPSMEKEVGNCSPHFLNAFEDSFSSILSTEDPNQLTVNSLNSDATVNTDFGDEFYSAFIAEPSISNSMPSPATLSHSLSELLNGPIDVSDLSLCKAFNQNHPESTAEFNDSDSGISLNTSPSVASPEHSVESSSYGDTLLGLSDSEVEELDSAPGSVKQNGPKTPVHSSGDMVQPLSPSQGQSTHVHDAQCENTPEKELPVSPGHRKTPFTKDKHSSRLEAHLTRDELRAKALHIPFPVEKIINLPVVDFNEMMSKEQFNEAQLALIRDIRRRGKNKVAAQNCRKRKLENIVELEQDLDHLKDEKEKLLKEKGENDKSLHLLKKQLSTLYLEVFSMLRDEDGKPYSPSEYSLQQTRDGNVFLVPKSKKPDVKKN
Chain of Cellular tumor antigen p53 (Homo sapiens) (P04637 whole entry, looked up): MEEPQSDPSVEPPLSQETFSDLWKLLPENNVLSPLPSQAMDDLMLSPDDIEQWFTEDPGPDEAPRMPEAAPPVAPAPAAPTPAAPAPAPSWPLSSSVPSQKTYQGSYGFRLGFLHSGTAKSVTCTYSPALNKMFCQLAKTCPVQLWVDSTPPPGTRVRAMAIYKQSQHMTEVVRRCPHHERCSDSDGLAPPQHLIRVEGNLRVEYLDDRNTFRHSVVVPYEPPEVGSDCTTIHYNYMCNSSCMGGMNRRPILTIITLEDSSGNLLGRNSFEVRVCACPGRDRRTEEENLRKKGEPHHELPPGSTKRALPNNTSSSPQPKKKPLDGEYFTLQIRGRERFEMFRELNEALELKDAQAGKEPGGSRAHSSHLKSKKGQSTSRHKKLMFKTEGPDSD

`O=c1ccc(=O)[nH][nH]1`: the call in assay [1], in assay [2], in [3], in [4], in assay [5] and in assay [6] was inactive. The compound was classed as inactive in [7], in [8], in assay [9], in assay [10], in assay [11] and in assay [12]. Besides, the compound was classed as inactive in assay [13], in [14], in assay [15], in [16], in assay [17] and in assay [18]. For the same compound, the compound was called inactive in assay [19].
With `COP(=O)(NC(C)=O)SC` (configuration not stated), the call in assay [1], in assay [2], in assay [3], in assay [4], in assay [5] and in assay [6] was inactive. The compound was called inactive in assay [7], in assay [8], in [9], in [11], in assay [12] and in assay [13]. For the same compound, the call in assay [14], in assay [15], in assay [16], in assay [17], in assay [18] and in [19] was inactive.
One may read the AC50 as the concentration giving half of the maximal activity seen. Consider `C#CCC1=C(C)C(OC(=O)C2C(C=C(C)C)C2(C)C)CC1=O` (configuration not stated), for which the compound was classed as inactive in assay [1], in assay [2], in [4], in assay [5], in assay [6] and in [7]. For the same compound, the compound was called inactive in assay [8], in assay [9], in assay [10], in assay [12], in [13] and in [14]. The compound was classed as inactive in assay [15], in assay [16], in assay [20] and in assay [19]. Also, the AC50 in assay [3] was 9.87 µM (active); in [11], 88.9 µM (active); in assay [17], 45.8 µM (active); in assay [18], 86.7 µM (active).
